The whole screen tested about 370,000 compounds, of which about 4,800 (1.3%) were called active. For the sample, actives were picked, then their nearest neighbours and some compounds at random. Unmarked numbers belong to inactive results.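 Rule for the calls: active = inhibition above about 21% made by adding two undisclosed values (limit read from the data); inactive = the rest.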
The compounds below were run against Protein arginine N-methyltransferase 1 (Homo sapiens) (UniProt Q99873) (assay: PRMT1 methyltransferase inhibitors, primary screen, biochemical, fluorescence polarization (AID 652257)). Conditions: recombinant PRMT1, activity-based probe fluorescence polarization; at 2.79 µM; active compounds read high.
Protein arginine N-methyltransferase 1 (Homo sapiens), sequence (Q99873 whole entry, looked up): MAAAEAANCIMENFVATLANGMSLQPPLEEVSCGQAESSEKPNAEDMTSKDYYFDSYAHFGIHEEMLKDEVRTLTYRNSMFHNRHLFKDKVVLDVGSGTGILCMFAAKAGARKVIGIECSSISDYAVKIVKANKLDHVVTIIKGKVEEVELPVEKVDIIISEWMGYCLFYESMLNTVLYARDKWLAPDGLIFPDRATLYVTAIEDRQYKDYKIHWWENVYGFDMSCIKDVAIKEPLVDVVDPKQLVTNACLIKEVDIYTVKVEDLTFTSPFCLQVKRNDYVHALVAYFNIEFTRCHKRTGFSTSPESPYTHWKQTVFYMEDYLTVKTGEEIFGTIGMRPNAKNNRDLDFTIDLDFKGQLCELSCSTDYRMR

Row | Structure (SMILES) | inhibition
1 | COc1ccc(-c2cc(-c3nnc(SCC(=O)Nc4cccc5ccccc45)n3N)[nH]n2)cc1 | 2.25%
2 | CN1C2CCC1CC(NC(=O)c1ccc([N+](=O)[O-])cc1)C2 (stereo not drawn) | -4.9%
3 | O=C(COC(=O)Cc1ccc(F)cc1)Nc1cc(S(=O)(=O)N2CCOCC2)ccc1N1CCCC1 | -0.54%
4 | CCOC(=O)c1cccc(NC(=O)CN(C)S(=O)(=O)c2ccc(-c3cocn3)s2)c1 | -6.43%
5 | COc1ccc(CN2C(=O)CC(Cc3ccc(C)cc3)C2=O)cc1OC (stereo not drawn) | 2.37%
6 | CCOC(=O)C1(Cc2ccccc2)CCN(Cc2cn(C(C)=O)c3ccccc23)CC1 | 2.34%
7 | COc1ccccc1Oc1ccc(N/C=C2/CCCC2=O)cc1 | -1.7%
8 | CCCN(CCC)S(=O)(=O)c1cc2c(cc1Br)CCN2C(=O)CC | -3.61%
9 | CC(=O)Oc1ccc(N(C(C)=O)S(=O)(=O)c2ccc3ccccc3c2)cc1Br | -3.71%
10 | CCCn1nnnc1NCc1ccc(CC)cc1 | 1.58%
11 | CCCn1c(C)cc(-c2csc(NC(=O)CCc3nc4ccccc4c(=O)[nH]3)n2)c1C | 9.77%
12 | O=C(O)CCN1C(=O)CC2(CCCCC2)C1=O | 0.48%
13 | COc1ccc(N/N=C2/CCCCC2=O)cc1 | 32.7% (active)
14 | N#Cc1ccc(C(C(=O)NCc2ccccc2)n2c(=O)c(-c3ccco3)nc3ccccc32)cc1 (stereo not drawn) | 20.9%
15 | CCCC(NC(=O)c1ccccc1)c1nc2ccccc2n1Cc1ccc(C(=O)OC)o1 (stereo not drawn) | -1.43%
16 | O=C(CSc1nnc(-c2cccc(Cl)c2)n1Cc1ccco1)Nc1ccc(OCc2ccccc2)cc1 | -2.9%
17 | CCN(CC)CCCC(C)n1c2nc(=O)[nH]c(=O)c-2nc2cc(Cl)ccc21 (stereo not drawn) | 161% (active)
18 | CC(C)OC(=O)c1sc2nc3c(cc2c1N)C(=O)CCC3 | 0.71%
19 | O=C(COC(=O)Cn1[nH]c(=O)c2ccccc2c1=O)Nc1ncc(Cl)cc1Cl | -0.63%
20 | Cc1cc(NS(=O)(=O)c2ccc(NC(=O)CSc3nnc(SCc4ccc(F)cc4)s3)cc2)nc(C)n1 | 1.42%

Row | Structure (SMILES) | inhibition
21 | Cc1cccc(CCNC(=O)Cn2ncc3c([nH]c4ccc(C)cc43)c2=O)c1 | -0.97%
22 | O=C(COC(=O)Cn1cnc2ccccc21)Nc1cccc2c1C(=O)c1ccccc1C2=O | 26.1% (active)
23 | CCC(C)[C@@H](C(=O)OC)N(CCc1cn(Cc2ccccc2)nn1)S(=O)(=O)c1ccccc1Br (stereo partly drawn) | 1.11%
24 | Cc1cccc(NC(=O)C[C@H]2CC[C@H]3[C@@H](COc4ccc(NC(=O)Nc5ccccc5)cc4C(=O)N3C)O2)c1 | 0.26%
25 | COC(=O)c1ccc(/C=N/N2C(C)CCCC2C)cc1 (stereo not drawn) | -0.34%
26 | COc1cc(-c2nnn(CC(=O)NCc3ccccc3)n2)cc(OC)c1OC | 2.73%
27 | Cc1cc(=O)[nH]c(SCC(=O)Nc2ccc(Cl)cc2C)n1 | -2.19%
28 | COC(=O)c1ccc(NCc2cc(O)ccc2O)cc1 | 28.5% (active)
29 | Nn1c(SCC(=O)Nc2ccc(S(N)(=O)=O)cc2)nnc1-c1n[nH]c2c1CCC2 | 0.39%
30 | O=C1C(=O)N(Cc2ccc(-c3ccsc3)cc2)c2ccc(OC(F)(F)F)cc21 | -4.19%
31 | Cc1cccc(-c2nc3c(c(SCC(=O)N4CCOCC4)n2)CCCC3)c1 | -2.28%
32 | CC(C)(C)NC(=O)CSC(=Nc1ccccc1F)NC#N | 8.54%
33 | CCc1ccccc1N1C(=O)C2C3CC(=O)C(c4ccccc43)C2C1=O (stereo not drawn) | -4.03%
34 | CC(=O)Nc1cc(-c2ccccc2F)cn2c(-c3cccc(C(F)(F)F)c3)cnc12 | 2.67%
35 | COc1ccc(N=C2C=CC(=O)O2)cc1 | 48.5% (active)
36 | CCc1c(C)c2ccc(OC3CCCCC3=O)cc2oc1=O (stereo not drawn) | -0.12%
37 | C[C@@H]1COc2cccc(N3CCCC3)c2S(=O)(=O)N1C | 10.8%
38 | O=C(CSc1nc2c(c(=O)[nH]1)CCCC2)N1CCCCC1 | -3.61%
39 | COc1ccc(CCN2C(=O)CC(N3CCC(C(N)=O)CC3)C2=O)cc1OC (stereo not drawn) | 39.3% (active)
40 | Cn1c(=O)c2cn(-c3cccc4ccccc34)cc2n(C)c1=O | -1.91%

Row | Structure (SMILES) | inhibition
41 | CCOC(=O)N1CCN(C(=O)C[C@@H]2C(=O)N(CCc3ccc(Cl)cc3)C3=CCCC[C@]32C(=O)OCC)CC1 | 0.68%
42 | c1ccc(CSc2ncnc3c2sc2nc(N4CCOCC4)c4c(c23)CCCC4)cc1 | -1.26%
43 | CC(=O)c1cccc(NC(=O)CN2C(=O)c3cccnc3Oc3ccc(Cl)cc32)c1 | 1.98%
44 | O=C(CCN1C(=O)c2ccccc2C1=O)NCCCn1ccnc1 | 1.79%
45 | COCCNC(=O)Nc1ccc2nc(-c3ccco3)c(-c3ccco3)nc2c1 | 88.9% (active)
46 | CC(=O)OC1CCC2C3CCC4=C(CC(F)C(=O)C4)C3CCC12C (stereo not drawn) | -4.66%
47 | Cc1cc(C)c(/C=C2\C(=O)Nc3ccccc32)[nH]1 | 64.8% (active)
48 | CN[C@H]1C[C@H]2c3cc(N4CCOCC4)ccc3CCN2C[C@H]1[C@H](C)O | 1.75%
49 | COC(=O)[C@@]12CCCCC3=C1N(CCC3)C(=O)[C@H]2CC(=O)NCc1cccc2ccccc12 | 0.96%
50 | COc1ccc(C(=O)OCC(=O)Nc2ccc3[nH]c(=O)[nH]c3c2)c(OC)c1OC | 3.04%
51 | C=CC1=CCN(S(=O)(=O)C(C)(C)C)[C@@H]1CCO | -1.03%
52 | CCOC(=O)Nc1ccc(S(=O)(=O)N(C)C(C)C)cc1 | 1.03%
53 | O=C(NCc1ccco1)C1CCCN(S(=O)(=O)c2ccc(Cl)s2)C1 (stereo not drawn) | -5.05%
54 | Cc1ccc(NC(=S)NNC(=O)CSc2nnc(SCc3ccccc3Cl)s2)cc1 | -4.6%
55 | CCOC(=O)c1c(N=CN(C)C)c(C#N)c2n1CCCC2 | -2.76%
56 | COc1ccc2c(c1)CN1CN(CCc3ccccc3)S(=O)(=O)CC21 (stereo not drawn) | -7.45%
57 | COc1ccccc1-n1ccnc(SCC(=O)NC2CCCCC2)c1=O | 1.07%
58 | Cc1ccc(/C=C(\C#N)C(=O)Nc2cccc3ncccc23)o1 | 24.4% (active)

Reference: PubChem BioAssay AID652257 (The Scripps Research Institute Molecular Screening Center, 2013)
